The record followed here is ChEMBL document CHEMBL4513216, “Probing the Open Global Health Chemical Diversity Library for Multistage-Active Starting Points for Next-Generation Antimalarials” (ACS Infect Dis, 2020).

Each structure is given as a SMILES string. Hit rate of the full screen: of about 68,000 compounds, about 2,700 (4%) showed an effect of 50% or more. The sample as a whole holds a higher share of strong results than the screen did.

The assay relates to Plasmodium berghei. The assay can be described thus: Screen against P. berghei liver stage (PbLuc), transformed with Luciferase, at 2uM. The conditions noted are these: tested at 2 uM. The assay is classed as functional, HepG2.
For the compound `CCn1nc(C)c(NC(=O)CCn2ncc3cc(C)ccc32)c1C`, the INHIBITION was 24.79%.
Under `Cc1nc(C(C)C)ncc1C(=O)N1CCCC(N2CCCC2)C1` (stereo unspecified) stands 11.44%; under `Cn1c(N2CCOCC2)nc2cc(C(=O)N3CC(O)CO3)ccc21` (stereo unspecified), -23.4%; under `Cc1cc(C)n(CC(=O)N2C[C@H]3CC[C@@H](C2)N(CC2CCC2)C3)c(=O)n1`, 41.07%.
As to `COCCN1CCC2(CCC1=O)CN(c1ccnc(SC)n1)CCN2C` (stereo unspecified), the INHIBITION is 1.85%.
The same measure for `CN(C)C(=O)CN1C[C@H]2CN(Cc3cccc(F)c3)C(=O)[C@H]2C1`: 53.98%; for `Cc1ccc(CN2Cc3ccnn3CC(COCc3cccnc3)C2)o1` (stereo unspecified): 49.25%.
The same measure for `COCCC1COC2(CCN(C(=O)c3cccnc3)CC2)C1` (stereo unspecified): 1.81%; for `CC(C)(O)c1cc(CC2(NCC3CCCCC3)COC2)no1`: -24.31%; for `CC(C)OCCCNC(=O)CS(=O)(=O)Cc1ccc(C(C)(C)C)cc1`: 33.22%.
The same measure for `COc1ccccc1CN1CC[C@H]2C[C@H](C(=O)N3CCCC3)O[C@H]2C1`: 15.89%.
For the compound `Cc1nc(C(C)C)sc1C(=O)N(C)Cc1cnn(C)c1`, the INHIBITION was determined as -35.11%.
Under `CN(C)Cc1cnc2n1CCN(C(=O)Cc1ccsc1)CC2` stands 37.51%; under `CCN1CCc2c(sc3c2C(=O)NC(C=Cc2ccccc2)N3)C1` (stereo unspecified), -18.77%.
Under `O=C(CCC1CCCO1)NCc1ccccc1Cn1cncn1` (stereo unspecified) stands 64.16%; under `Cc1cc(-c2cnn(CCNC(=O)c3cc[nH]n3)c2C2CC2)on1`, -2.47%.
The same measure for `CCc1nnc2ccc(N3CCN(S(=O)(=O)c4ccc(Cl)s4)CC3)nn12`: 52.31%; for `COCc1nn(C(C)C)c2c1CCN(Cc1ccsc1)C2`: 23.43%.
Regarding `CCc1ncc2c(n1)CN(C(C)C(=O)N1CCOCC1)CC2` (stereo unspecified), the INHIBITION is on record as 1.42%.
The same measure for `CC(=O)N1CCC(C(=O)N2CCOC(CC3CCCCC3)C2)CC1` (stereo unspecified): 38.49%.
As to `Cc1cccc2cc(C(=O)N3CCSCC3)n(C)c12`, the INHIBITION was 19.04%.
In the case of `O=C(NCCc1ccc(Cl)s1)N1CCS(=O)(=O)CC1`, the INHIBITION came to -13.46%.
Under `CC[C@H](CO)NC(=O)c1coc(COc2ccccc2F)n1` stands -9.75%; under `COc1cccc(OCC2CCCN(C(C)=O)C2)c1` (stereo unspecified), 12.91%.
`COc1ccc(CNC(C)c2cnn(C)c2)cc1OC1CCCC1` (stereo unspecified): the INHIBITION was found to be 51.76%.
In the case of `O=C(c1ccoc1)N1CC[C@H]2C[C@@H](c3ccncn3)O[C@@H]2C1`, the INHIBITION is 43.71%.
Under `c1cnc(-c2noc(C3CN(Cc4ccsc4)C3)n2)cn1` stands 5.39%; under `COC(=O)C(C)(C)NC(=O)c1cnc(Cc2ccc(F)cc2)s1`, -32.82%.
Under `COc1ccc(CC(=O)N2CC[C@H](CO)[C@H](O)C2)c(OC)c1` stands 26.93%; under `Cc1cc(C(F)(F)F)nn1CCNC(=O)C(C)n1ccnc1C(C)C` (stereo unspecified), -4.93%.
For `CC(C)C(=O)NCc1cccc(N2CCCCC2=O)c1`, the INHIBITION is -8.7%.
The same measure for `COc1ccc(Cl)cc1CN(CC(N)=O)C(C)C`: 50.46%; for `O=C(NCCc1noc(C2CCCO2)n1)c1cn2ccsc2n1` (stereo unspecified): 40.88%.
The same measure for `FC(F)(F)c1nc(NC2CCc3ncnn3C2)c2ccccc2n1` (stereo unspecified): -8.8%.
Under `CCN(CC)CCSc1ncnc2[nH]ncc12` stands -57.02%; under `O=C(NCCn1ccnc1)N1CCN(Cc2ccco2)CC1`, 54.28%.
For the compound `CCS(=O)(=O)c1ncc(CN(C)Cc2ccccc2OC)n1CCOC`, the INHIBITION is listed as 60.74%.
The same measure for `CC(C)c1cc(C(=O)NCCCN(C)C)nc(N2CCCC2)n1`: 27.54%; for `CC1c2ccsc2CCN1Cc1cc2c(cc1O)OCO2` (stereo unspecified): 12.7%; for `CC(C)(CNc1ccccc1S(=O)(=O)C(F)F)N1CCOCC1`: -64.31%.
Under `Cc1cc(C(=O)N2C[C@H](c3ccccc3)[C@@H](N)C2)c2ccc(F)cc2n1` stands 2.31%; under `Cc1ccc(CNC(=O)CN2CCN(CC(O)C3CC3)CC2)cc1` (stereo unspecified), -10.6%.
Under `Cc1cnn(CC(C)NCc2nc(-c3ccoc3)no2)c1` (stereo unspecified) stands 59.68%.
On to `CCCc1nc(CNCC2CCCN2c2cccnn2)no1` (stereo unspecified), for which the INHIBITION is 19.76%.
The same measure for `COc1cccc(NC(=O)N(CCO)Cc2ccsc2)c1`: -75.39%; for `CCc1nc(C)ncc1C(=O)N1CCCC(n2nc(C)nc2C)C1` (stereo unspecified): 36.92%.
Under `Nc1nc(CN2CCN(c3nccs3)CC2)cs1` stands -4.26%; under `Cc1c(C(=O)NCCC(=O)N2CCCC2)cccc1-c1ccccn1`, 59.67%; under `COc1ccc(C[C@H]2CN(C3CCOCC3)CC[C@H]2OCC2CC2)cc1`, 68.29%.
`Cc1c[nH]nc1C1CCN(C(=O)C2CCCC2)C1` (stereo unspecified): the INHIBITION stood at 41.21%.
The same measure for `COc1cccc(C(=O)N2CCN(C(=O)CCn3ccnc3)CC2)c1`: -14.71%.
The same measure for `CN(C)CCOCc1nnc2n1CCN(Cc1ccsc1)C2`: 20.2%.
As for `Nc1nccnc1CC1CCCN(Cc2ccnc3ccccc23)C1` (stereo unspecified), the INHIBITION is recorded as 13.02%.
The same measure for `Cc1cc(C)c(S(=O)(=O)Nc2cccc3c2OCCO3)cc1C(=O)O`: -49.16%.
With `CC(C)(C)n1ncc2c1CCCC2NCc1ccc2c(c1)CCO2` (stereo unspecified), the INHIBITION is 64.67%.
Under `CCCc1cc(NCCCC2CCOC2)n2nccc2n1` (stereo unspecified) stands 26.35%; under `Cc1ccc(OCCN2CCN(Cc3cnn(CCO)c3)CC2)cc1`, -72.55%.
The same measure for `Cc1cc(NCc2cc3n(n2)CCCN(S(C)(=O)=O)C3)ncn1`: -14.84%; for `CC(=O)NCCCSC1CCN(c2c(F)cccc2F)C1=O` (stereo unspecified): 41.07%.
Under `CC(C)(C)Nc1nc(-c2cccnc2)c(-c2ccnc(NCCO)n2)s1` stands -31.71%.
As for `NC(=O)CN1CCCC(CCCc2ccccn2)(C(N)=O)C1` (stereo unspecified), the INHIBITION is listed as 12.8%.
The same measure for `Cc1nc(NCCc2noc(C3CCCO3)n2)c2sccc2n1` (stereo unspecified): 49.63%; for `COc1ccc2[nH]c(=O)c(CN(C)CCN3CCCC3)cc2c1`: 56.16%; for `COc1ccc(S(=O)(=O)Cc2cc(C)on2)cc1`: 21.24%.
Under `Cc1nc(S(=O)(=O)N2CCc3[nH]nc(CCC(C)C)c3C2)cn1C` stands 26.75%.
Under `CCN(CC)C(CNCc1ccc(C)o1)c1ccco1` (stereo unspecified) stands 15.89%; under `O=C(O)c1cccnc1N1CCN(Cc2ccc(F)cc2)C(CCO)C1` (stereo unspecified), 78.43%.
Take `Cc1ccccc1C(=O)N1C[C@@H]2C(CN(C)CCc3ccccn3)[C@@H]2C1` (stereo partly specified): the INHIBITION worked out at 56.21%.
Under `O=c1[nH]c(-c2ccc(F)c(F)c2)nc2c1CCNC2` stands -18.12%.
Under `c1ccc(Cc2cccc(C3CCCN3C3CCOCC3)n2)cc1` (stereo unspecified) stands 44.16%; under `Cn1c(CS(=O)(=O)Cc2ccc(Cl)cc2)cc(=O)n(C)c1=O`, 26.34%; under `CCS(=O)(=O)N(C)C1CCN(C(=O)c2cc(C)cc(C)c2)CC1`, -37.02%.
The same measure for `CN(Cc1ccc([S+](C)[O-])cc1)c1ccc(C(F)(F)F)cn1` (stereo unspecified): 48.21%.
As to `CSCC(=O)N1CCc2c(cnc(C)c2-c2noc(-c3cc[nH]n3)n2)C1`, the INHIBITION is recorded as 18.84%.
The same measure for `CC1CCN(CC(O)CNc2ccccn2)CC1` (stereo unspecified): 39.95%.
Under `Cc1cnn(CC2CN(Cc3nc4ccccc4s3)CCO2)c1` (stereo unspecified) stands 53.98%.
For `O=C(NCc1cccnc1)C1CN(c2cnc3ccccc3n2)CCN1` (stereo unspecified), the INHIBITION is -6.53%.
Under `Cc1ccc2c(c1)C1(CCNCC1)CN2C(=O)CN(C)C` stands 15.58%; under `CC(C)C(=O)N1CCCC1C(=O)Nc1cc(C(F)(F)F)ccc1F` (stereo unspecified), 13.92%; under `Cc1ccc(CN(Cc2ccccn2)C(=O)CCC2CCCN(C)C2)s1` (stereo unspecified), 50.59%.
Under `COc1cccc(OCC(=O)N(C)c2cccnc2N(C)C)c1` stands -3.66%; under `CC(=O)Nc1ccc2c(c1)CN(C(=O)c1ccco1)CC2`, 33.08%.
The same measure for `Cc1cc(CN2CCCC2c2c(C)nn(C)c2Cl)on1` (stereo unspecified): -50.23%.
Regarding `Cc1c(C(=O)NC2=NCCS2)cnn1-c1ccc(Br)cc1`, the INHIBITION is on record as -23.27%.
As for `CS(=O)(=O)CCCC(=O)Nc1cc(Cl)c(Cl)cn1`, the INHIBITION amounted to 59.08%.
The same measure for `O=C(O)c1csc(S(=O)(=O)Nc2cccc(OC(F)F)c2)c1`: -56.15%; for `Cc1ccc(S(=O)(=O)Nc2ccc(-n3cccc3C(=O)O)c(C)c2)s1`: -1.14%; for `CN(C(=O)Cc1cccs1)C1CCN(c2ccccn2)CC1`: 16.89%.
The same measure for `COC(=O)c1cc(C(=O)N2CCC(C)CC2)n(-c2ccccc2)n1`: 35.23%.
The same measure for `CCOc1ccc(Br)cc1C1CCCN1` (stereo unspecified): 53.55%.
`CC(C)c1nccn1C1CCCN(C(=O)c2ccsc2)C1` (stereo unspecified): the INHIBITION is -12.41%.
Under `O=C1CC(c2ccncc2)C2(CCN(Cc3cccnc3)CC2)N1` (stereo unspecified) stands -4.26%.
The same measure for `O=C(c1ncccn1)N1C[C@@H]2CN(Cc3cccnc3)CCO[C@@H]2C1`: 22.62%; for `CC(C)COc1cncc(NCCc2nnc3ccccn23)n1`: 39.02%; for `CC(=O)N1CCC2(CC1)C(=O)N(CC1CC1)c1ccccc12`: 24.15%.
Under `O=C(Cc1cccc(F)c1)NCCNCc1cccc(O)c1` stands 57.33%; under `N#Cc1ccc(SCCCO)c(F)c1`, -22.89%.
Take `COCC(=O)N1CCN(C(=O)C2CCCCC2)[C@@H](C(=O)OC)C1`: the INHIBITION is given as 72.68%.
The same measure for `CN(C)C(=O)CN1CCC2(CCN(C(=O)N3CCCC3)CC2)C1=O`: -4.75%.
The same measure for `C[C@@H]1CN(CC(C)(C)N2CCOCC2)C[C@@]1(O)C1CC1`: -10.59%.
The same measure for `CNC(=O)C1(c2cnccn2)CCCN1C(=O)c1ccccn1` (stereo unspecified): -3.55%; for `CC(C)=CCN1CCN(C(=O)c2snnc2C)[C@H]2CS(=O)(=O)C[C@H]21`: 51.38%; for `CCC(C)(C)NC(=O)Cn1nnc(CN(C)C(=O)c2ccccc2)n1`: 2.49%.
With `CC(C)(C)C(=O)N1CCC(n2cc(C3(O)CCCC3)nn2)CC1`, the INHIBITION is on record as -21.47%.
Under `CN(CCCOc1ccccc1Cl)C(=O)CN1C(=O)CCNC1=O` stands 27.67%.
The same measure for `CCOCC1CN(Cc2ccco2)Cc2nccn2C1` (stereo unspecified): -7.76%.
